Measurements from the supplement of paper PMC6555819.

Tests used:
Experiment in all cases: PBM binding z-score (relative to random genomic background probes); higher = stronger binding; sequences stand for … in GC…GCGATTGACAGCGTAGAATGAAGG
[1] = tested on: FXR:RXRa (NR concentration 270 nM, RXRa partner concentration 90 nM)
Method in brief: (§1)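 Ligand-free nuclear receptor dimers were applied to custom Agilent 4×180K protein-binding microarrays whose double-stranded probes carried direct-repeat seeds, single-nucleotide variants, half-site ablations and random human genomic background sequences in 34-nt variable regions. Incubation lasted 1 h. Binding z-scores were computed against the random background probes from regression-normalized fluorescence.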

[2] = tested on: LXRa:RXRa (NR concentration 270 nM, RXRa partner concentration 90 nM)
Method in brief: as §1

[3] = tested on: LXRa homodimer (NR concentration 270 nM)
Method in brief: as §1

[4] = tested on: LXRb:RXRa (NR concentration 270 nM, RXRa partner concentration 90 nM)
Method in brief: as §1

[5] = tested on: LXRb homodimer (NR concentration 270 nM)
Method in brief: as §1

[6] = tested on: PPARa:RXRa (NR concentration 270 nM, RXRa partner concentration 90 nM)
Method in brief: as §1

[7] = tested on: PPARg:RXRa (NR concentration 180 nM, RXRa partner concentration 90 nM)
Method in brief: as §1

[8] = tested on: PPARg:RXRa 270nM:90nM, anti-RXR (NR concentration 270 nM, RXRa partner concentration 90 nM)
Method in brief: as §1

[9] = tested on: PPARg:RXRa 30nM:10nM, anti-RXR (NR concentration 30 nM, RXRa partner concentration 10 nM)
Method in brief: as §1

[10] = tested on: PPARg:RXRa 90nM:30nM, anti-RXR (NR concentration 90 nM, RXRa partner concentration 30 nM)
Method in brief: as §1

[11] = tested on: PPARg:RXRa DBDmut IVT, anti-RXR (DBD mutation: RXRa K156A/R161A, NR concentration 270 nM, RXRa partner concentration 90 nM)
Method in brief: as §1

[12] = tested on: PPARg:RXRa IVT, anti-PPARg (NR concentration 270 nM, RXRa partner concentration 90 nM)
Method in brief: as §1

[13] = tested on: PPARg DBDmut:RXRa IVT, anti-PPARg (DBD mutation: PPARg1 K132A/R137A, NR concentration 270 nM, RXRa partner concentration 90 nM)
Method in brief: as §1

[14] = tested on: PPARg DBDmut IVT, anti-PPARg (DBD mutation: PPARg1 K132A/R137A, NR concentration 270 nM)
Method in brief: as §1

[15] = tested on: PPARg homodimer (NR concentration 180 nM)
Method in brief: as §1

[16] = tested on: PXR:RXRa (NR concentration 270 nM, RXRa partner concentration 90 nM)
Method in brief: as §1

[17] = tested on: PXR homodimer (NR concentration 270 nM)
Method in brief: as §1

[18] = tested on: RARa:RXR (NR concentration 270 nM, RXRa partner concentration 90 nM)
Method in brief: as §1

[19] = tested on: RARa homodimer (NR concentration 270 nM)
Method in brief: as §1

[20] = tested on: RARb:RXRa (NR concentration 270 nM, RXRa partner concentration 90 nM)
Method in brief: as §1

| Sequence | PBM binding z-score [1] | PBM binding z-score [2] | PBM binding z-score [3] | PBM binding z-score [4] | PBM binding z-score [5] | PBM binding z-score [6] | PBM binding z-score [7] | PBM binding z-score [8] | PBM binding z-score [9] | PBM binding z-score [10] | PBM binding z-score [11] | PBM binding z-score [12] | PBM binding z-score [13] | PBM binding z-score [14] | PBM binding z-score [15] | PBM binding z-score [16] | PBM binding z-score [17] | PBM binding z-score [18] | PBM binding z-score [19] | PBM binding z-score [20] |
| --- | --- | --- | --- | --- | --- | --- | --- | --- | --- | --- | --- | --- | --- | --- | --- | --- | --- | --- | --- | --- |
| TCGAGTAGGTTAGTGGGGGCATTCAGCCAACATA | 1.28 | 1.52 | 0.619 | 3.73 | 6.59 | 2.68 | 2.05 | 3.03 | 1.76 | 2.53 | 3.24 | 4.33 | 4.17 | 4.96 | 1.66 | 2.68 | 1.78 | 1.76 | 0.673 | 1.39 |
| GTACCAAGGCGAATAGGTCGTTGATGAGTAGGCG | -0.145 | -0.392 | -0.286 | -0.382 | -0.895 | 0.351 | 0.461 | -0.0926 | -0.512 | -0.516 | -0.264 | -0.208 | -0.611 | -1.17 | -0.305 | -0.106 | -0.0295 | 0.507 | -0.623 | 0.291 |
| CCTACTGGGCCAAAGGTCAATGATTCCAATGCTC | 4.07 | 4.39 | 2.6 | 4.52 | 0.165 | 6.29 | 12.1 | 10.4 | 10 | 12.8 | 5.3 | 6.73 | 1.6 | 1.78 | 4.39 | 4.46 | 0.657 | 5.75 | 1.53 | 4.5 |
| TCTAGCAGGCCAGAGGGTCAGTCAAGAGGTACGG | 0.425 | 0.152 | -0.884 | 0.413 | -1.51 | 1.35 | 0.768 | 1.81 | 1.49 | 1.68 | 0.768 | 0.496 | -0.553 | -1.25 | 0.21 | 0.465 | -0.829 | 0.985 | -0.753 | 1.77 |
| GCTGCTAGGTCAGGTTGGTCCGCTAACGGGTACG | 1.45 | 0.788 | -0.309 | 0.439 | 0.221 | 1.46 | 0.195 | 0.764 | -0.421 | 0.25 | 2.43 | 2.33 | -0.695 | -0.237 | 0.526 | 0.421 | -0.826 | 0.786 | -0.467 | 3.27 |
| GCGACTGGGGCAAAGCATGTTACCATAAGGTTGG | -0.69 | -0.602 | -0.362 | -0.192 | -1.06 | 0.898 | 1.61 | 2.22 | 0.294 | 1.58 | 4.73 | 3.23 | -0.245 | -0.674 | 0.0632 | -0.48 | -0.713 | -0.255 | -1.06 | 0.551 |
| ACAGACAGGTGATGAAGGTCACTCAGGCTATCAT | 1.77 | 2.17 | 0.813 | 1.96 | 0.00655 | 2.75 | 1.62 | 1.8 | 0.565 | 1.21 | 0.771 | 1.97 | 0.688 | 0.177 | 2.08 | 2.81 | 2.02 | 2.83 | 0.664 | 3.03 |
| TTAGCAAGGTGAAGGTCGTTGATCCCTCTGTAGA | 1.98 | 1.6 | -0.45 | 0.97 | -0.841 | 2.38 | 1.94 | 3.32 | 1.18 | 2.64 | 0.732 | 2.79 | -0.57 | -0.963 | 0.358 | 1.19 | -0.023 | 1.51 | -0.525 | 2.03 |
| AGTCAAAGTTCAGGACGTGGTAACGTAAAGCACG | 3.46 | 3.57 | 0.963 | 1.49 | 0.114 | 3.12 | 4.28 | 4.75 | 2.07 | 3.71 | -0.468 | 1.64 | 0.643 | 0.0633 | 1.68 | 2.15 | 0.643 | 1.86 | 0.703 | 4.15 |
| GCATATCGGTAATACAAGGTGAAAGTCCGATTGT | 0.694 | 0.4 | 0.294 | 0.243 | -0.333 | 0.84 | 0.415 | 0.8 | 0.385 | 0.634 | 0.472 | 0.945 | 0.308 | 0.208 | 0.544 | 0.155 | 0.188 | 0.793 | 0.00157 | 0.541 |
| CGTCCAAGGGCAGAGAGGTCAGTGAATGCCGAGT | 1.75 | 1.84 | 0.628 | 1.59 | -0.506 | 2.5 | 0.642 | 1.19 | -0.361 | 0.293 | 0.812 | 1.16 | -1.66 | -1.28 | 1.16 | 3.43 | 6.33 | 2.56 | -0.0232 | 3.92 |
| ATCGAAAGGTCGATGGTGAGTATACCCACCCGAA | 3.01 | 2.38 | -0.15 | 1.83 | 0.391 | 3.29 | 1.48 | 1.85 | 0.714 | 1.02 | -0.671 | 0.8 | 0.684 | 0.102 | 1.04 | 1.51 | -0.361 | 2.18 | 0.322 | 3.03 |
| GCATATATGTAATACAAGGTGAAAGTCCGATTGT | 0.416 | 0.403 | 0.269 | 0.457 | 0.00515 | 1.08 | 1.35 | 0.83 | 0.428 | 0.72 | 1.6 | 1.75 | 0.651 | 0.705 | 0.207 | 0.156 | 0.0966 | 1.35 | 0.0285 | 0.445 |
| CGCACGAGGGCATGAGTTGATAGCAAATGCCGAT | 0.564 | 0.295 | -0.626 | 0.0671 | -0.764 | 1.1 | 0.947 | 0.583 | -0.123 | 0.22 | 1.88 | 1.02 | -0.109 | -0.507 | 0.288 | 0.438 | -0.109 | 0.296 | -0.714 | 2.09 |
